Bioassay records deposited in PubChem by National Center for Advancing Translational Sciences (NCATS).
Sm TGR block = inhibitors of Schistosoma mansoni thioredoxin glutathione reductase | 360,000 tested, 3% active | Potency, µM (doses to about 114 µM), without a hit: top-dose activity change, negative = inhibition, usual class: inhibitors | Q962Y6 | AID 485364 | purified TGR, DTNB reduction, TNB absorbance 405 nm; further: potency means the concentration at half of the fitted maximal effect; on the % scale 0 is the no-effect control and ±100 the full control effect; nearly all actives have a fitted effect of over 60% in size
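First, TGR (20 nM dispensed) and NADPH were mixed with compound. Second, a 15 min room-temperature incubation followed. Third, further NADPH and then DTNB were added to start the reaction. Finally, TNB absorbance was monitored kinetically.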
HCV inhibitor = HCV inhibition | Huh7.5.1 HCVcc-Cre infection, luciferase reporter, 44 h | Potency, µM (highest dose often 41.8 µM), for the others: at the top dose activity change, negative = inhibition, hits mostly inhibitors | 340,000 tested, 3.4% active | AID 651820; further: potency means the concentration at half of the fitted maximal effect; on the % scale 0 is the no-effect control and ±100 the full control effect
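After 44 h co-culture of compound, cells and HCVcc-Cre (~0.5 moi), substrate is added for 15 min at room temperature and luciferase measured over 15 sec. Cells were seeded at 1,000/well and pre-cultured 4 h.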
SARS PLpro yeast = inhibitors of SARS-CoV papain-like protease in yeast. AID 485353. 330,000 tested, 0.19% active. S. cerevisiae expressing SARS-CoV PLpro, growth rescue. Potency, µM (doses to about 32.9 µM), for inactives: at the top dose activity, positive = growth rescue, hits mostly activators; calls by dose curve; further: potency means the concentration at half of the fitted maximal effect; 0% is about no effect; nearly all actives have a fitted effect of over 55% in size
Pf growth 48h = inhibits P. falciparum growth in the first generation, 48 h; 310,000 tested, 5.9% active; P. falciparum luciferase growth in erythrocytes, 48 h; Potency, µM (top dose mostly 28.7 µM), for the others: top-dose activity change, negative = inhibition, actives largely listed as inhibitors; AID 504832; further: potency means the concentration at half of the fitted maximal effect; on the % scale 0 is the no-effect control and ±100 the full control effect
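Compounds are pin-transferred into medium, infected erythrocytes (2% hematocrit, 0.1% parasitemia final) are added, and plates sit one parasite generation at 37 C in 5% CO2. Detection reagent is then added and luminescence measured.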
HCMV antiviral = human cytomegalovirus inhibition. HFF cells, HCMV-luciferase reporter, 72 h; stronger effect = lower value. activity change, negative = inhibition, % at 57.5 µM. 410,000 tested, 4.5% active. AID 1259415; in the data active means activity change below about -60%; inconclusive means no clear call, values can overlap the other calls; inactive means above about -39%; further: on the % scale 0 is the no-effect control and ±100 the full control effect
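Screen run at 2 compound doses on HFFs infected with reporter HCMV, MOI 1 PFU/cell. Luciferase activity from cell lysates at 72 h post infection gave inhibition relative to buffer-only and Salinomycin wells.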
Pf growth 96h = P. falciparum growth inhibition at 96 hours; AID 504834; P. falciparum luciferase reporter growth, 96 h; Potency, µM (titrated, usually from 28.7 µM), for inactives: at the top dose activity change, negative = inhibition, actives largely listed as inhibitors; 320,000 tested, 6.9% active; further: potency means the concentration at half of the fitted maximal effect; on the % scale 0 is the no-effect control and ±100 the full control effect
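Luminescence readout: decreased luciferase signal marks inhibited growth of reporter-expressing P. falciparum in infected red cells (2% hematocrit, 0.05% parasitemia final), exposed to compound two generations (96 h, 37 C, 5% CO2).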
* marks the source's active call; other numbers are inactive results; u = inconclusive; x = not tested or not shown; [ ] = another dose, or the depositor's remark. Hits are enriched below; roughly 15% of the tested compounds scored in any of these assays. Unless noted, the call rests on the fitted dose curve; in most records, active means well fitted curve in the direction sought with a large enough effect; inconclusive means small, poorly fitted or top-dose-only effect, or another doubt; inactive means no such curve, though single readings can be large; an effect the other way counts as inactive or inconclusive.

SMILES	Sm TGR block	HCV inhibitor	SARS PLpro yeast	Pf growth 48h	HCMV antiviral	Pf growth 96h
Cc1cccc(NC(=S)NCC23C=CC(O2)C2C(=O)N(c4ccc(Cl)cc4)C(=O)C23)c1 (stereo not drawn)	3.2µM*	-6%	-83%	-7%	-25	34%
CC(=O)NC(C)(c1ccccc1)c1nc(-c2cccc(C(F)(F)F)c2)cs1 (stereo not drawn)	x	x	x	x	-25	x
COc1ccc(CCNc2oc(COc3ccccc3Cl)nc2C#N)cc1OC	-18%	u	0%	8.3µM*	19	3.7µM*
COc1ccc(CCn2c(O)c(C=Nc3ccc(F)cc3)c(=O)[nH]c2=O)cc1OC	-8%	-6%	1%	-4%	-12	12%
O=S(=O)(c1ccc(OC(F)(F)F)cc1)N1CCCC(N2CCOCC2)C1 (stereo not drawn)	-32%	u	0%	0%	6	224%
N=c1nc(N)nc2n1NC(c1ccc(F)cc1)=CS2	6%	u	-8%	10%	-88*	u
Fc1cc2[nH]c(=S)[nH]c2c(Br)c1N1CCSCC1	-8%	-2%	-3%	-4%	49	u
COc1cccc(C(=O)Nc2cc(C(=O)NCc3ccc(C)cc3)ccc2N2CCC3(CC2)CC(c2cccc(Br)c2)=NO3)c1	-8%	2%	-3%	10µM*	1	-6%
O=C(Nc1ccc2c(c1)OCCO2)c1ccc(Cl)c(S(=O)(=O)N2CCOCC2)c1	0%	x	-1%	2.6µM*	-30	4%[5.75 µM]
O=C(c1ccc(Br)o1)N1CCC(c2nc3ccccc3[nH]2)CC1	40µM*	8%	-8%	u	-23	u
CCO[C@@H]1OC(C(=O)NCc2ccccc2)=C[C@H](c2ccc(C(F)(F)F)cc2)[C@H]1CCCO	0%	-11%	-3%	4.7µM*	-15	8.3µM*
NS(=O)(=O)c1ccc(N=Nc2c[nH]c(=O)c(O)c2)cc1	8.9µM*	-1%	9%	u	-19	u
O=C(O)CCc1ccc(-c2ccccc2)n1Cc1ccco1	32µM*	-3%	-7%	x	37	u
O=C(NCCCN1CCCC1)c1ccc(Cn2c(=S)[nH]c3ccc(Br)cc3c2=O)cc1	45µM*	x	-2%	13µM*	-18	23%
Cc1ccc(CS(=O)(=O)CC(C)(O)c2ccc(Cl)cc2)cc1 (stereo not drawn)	6%	6%	0%	-15%	x	-3%
COc1ccc(CCNC(=O)[C@H](C)N2C(=O)N3CCc4c([nH]c5ccccc45)[C@@]3(C)C2=O)cc1	0%	4.5µM*	-24%	u	18	u
CC(C)Oc1ccc(CNS(=O)(=O)c2cnc(N)nc2)cc1	-14%	x	x	x	-36	x
CC(NC(=O)COc1ccc(Br)cc1)C1CCCO1 (stereo not drawn)	2%	19%	-2%	-9%	-2	3%
CC(=O)Oc1ccc(Cl)cc1/C=C/c1cc(OC(C)=O)c2ccccc2n1	-21%	-9%	1%	1.7µM*	52	u
Cc1ccc(CNC(=O)CC(C)S(=O)(=O)c2ccc3c(c2)NC(=O)C(C)S3)cc1 (stereo not drawn)	-4%	u	3%	u	-37	u
COc1ccc(/C=N\n2nnc3ccccc32)cc1	6%	u	-7%	70%	-3	0.41µM*
COc1ccc(CN(C)c2ccc(-c3nc(-c4ccc(OC)c(OC)c4)no3)cc2[N+](=O)[O-])cc1	-13%	x	x	x	4	x
O=C1COc2ccc(C(=O)NC3CC3)cc2N1	3%	11%	-1%	13%	50	-28%
COc1ccc(-c2[nH]ncc2CNCCn2cccn2)c(F)c1	u	8%	1%	47%	-5	13µM*
CN(CC(=O)Nc1ccc(Cl)cc1)C(=O)c1cccc(S(=O)(=O)N2CCN(Cc3ccccc3)CC2)c1	-6%	11µM*	-2%	1%	-73*	u
SMILES	Sm TGR block	HCV inhibitor	SARS PLpro yeast	Pf growth 48h	HCMV antiviral	Pf growth 96h
O=C(Nc1ccccc1Cl)c1cc(C2CCCCN2C(=O)c2cccs2)on1 (stereo not drawn)	x	x	x	x	3	x
O=C(CCCn1c(=O)[nH]c2cc(Cl)ccc2c1=O)NCCCN1CCCC1	-18%	12%	9%	x	9	4%
COc1ccc(-c2cnc3c(NC=O)cc(-c4cccc(NS(C)(=O)=O)c4)cn23)cc1OC	x	x	x	x	125	x
Cc1cc(C)nc(NC(=NCCc2c[nH]c3ccccc23)NC(=O)Nc2ccc(Cl)c(Cl)c2)n1	-6%	u	-10%	u	27	2.1µM*
CCOc1ccc(C(=O)c2cc([N+](=O)[O-])ccc2N2CCOCC2)cc1	5%	-22%	-31%	-30%	-90*	62%
Fc1ccc(C(c2nnnn2C2CCCC2)N2CCN(Cc3ccncc3)CC2)cc1 (stereo not drawn)	-2%	-4%	-2%	-14%	-14	12%
Cc1ccc(Cn2nc(C)c(NC(=O)c3cc(-c4ccc(F)cc4)on3)c2C)cc1	-7%	x	x	x	u	x
Cc1cccc(C)c1OCc1cc(=O)n2c(-c3ccccc3)csc2n1	-3%	x	x	x	-17	x
CCCN(CCC)c1nc(Cl)nc(NCCN2CCOCC2)n1	5%	14µM*	2%	-7%	-14	225%
Cc1cccc(OCC(=O)Nc2nonc2-c2ccc(Br)cc2)c1C	2%	x	x	x	-17	x
COc1cccc(/C=N/Nc2nnc(C)n2N)c1OCc1ccccc1Cl	-10%	22µM*	-46%	u	-11	-27%
Cc1ccc(NC(=O)N(Cc2cccs2)Cc2cc3cc4c(cc3[nH]c2=O)OCO4)cc1	-2%	-2%	u	u	18	u
Cc1cc(C)c2nc(NC3=NCN(CCN4CCOCC4)CN3)nc(C)c2c1	2%	x	3%	u	x	-17%
Cc1cccc(C)c1OCC(=O)Nc1c(C)nn(C)c1C	-14%	11%	-2%	6%	-18	-10%
Cc1ccccc1Cn1nc(C)c(NC(=O)c2cc(-c3ccco3)on2)c1C	-18%	-7%	0%	u	-25	11%
CCN(CC)C1=N/C(=C\c2ccco2)C(=O)N1c1ccccc1	45µM*	-5%	-8%	19%	-20	7%
COc1ccc(C2/C=C\CN(C(=O)c3ccc(C)cc3)[C@H](Cc3ccccc3)C(=O)N2Cc2ccc(F)cc2)cc1 (stereo partly drawn)	-5%	-12%[8.37 µM]	-3%	4.1µM*	x	4.1µM*
Cc1cccc(NC(=O)c2sc(Cl)nc2C)c1C	4%	3%	4%	16%	21	u
COc1ccc(N2CCCC2)c(NC(=O)COc2ccccc2Cl)c1	-31%	u	5%	u	56	12%
